Results filed as inconclusive are left out. Activity calls are given as the source filed them. Calls follow the shape of the dose curve; as a rule, active = well fitted cell-killing curve with a large enough effect in the repeat runs; inconclusive = weak or mixed curves, or effect the other way; inactive = no such curve, though single readings can be large or run the other way. Where a SMILES comes first, the peptide text is derived from it. [ ]: non-standard residue; d: D form. pGlu = O=C1CC[C@@H](C(=O)O)N1
Experiment: qHTS assay to identify small molecule agonists of the farnesoid-X-receptor (FXR) signaling pathway - cell viability counter screen (AID 743218); also: nearly all actives have a fitted effect of over 45% in size
Details: FXR-bla HEK293T viability, CellTiter-Glo luminescence, 16 h; series mostly up to 62.6 µM
Description: U.S. Tox21 Program National Center for Advancing Translational Sciences [NCATS] NIH Chemical Genomics Center [NCGC] U.S. Environmental Protection Agency [EPA] National Institutes of Environmental Health Sciences [NIEHS] National Toxicology Program [NTP] U.S. Food and Drug Administration [FDA] Tox21 Assay Overview: The farnesoid-X-receptor (FXR), a nuclear hormone receptor, is highly expressed in liver, intestine, kidney and adrenal cortex. Natural ligands of FXR are the bile acids (Cholic acid, Chenodeoxy cholic acid etc). FXR is an important regulator of diverse metabolic pathways, including the bile acid homeostasis, lipid and glucose metabolisms. FXR regulates the expression of target genes by binding either as a monomer or as a heterodimer with the retinoid X receptor (RXR). Numerous studies have reported that FXR exerts protective function during cholestasis, diabetes, liver regeneration, and cancer. To identify compounds that activate FXR signaling, GeneBLAzer FXR-UAS-bla HEK 293T cell line (Invitrogen, Carlsbad, CA) containing a beta-lactamase reporter gene under the control of a UAS response element was used to screen the Tox21 10K compound library. The cytotoxicity of the Tox21 compound library against the FXR-bla cell line was tested in parallel by measuring the cell viability using CellTiter-Glo assay in the same wells.
Tox21 Assay Protocol Summary: FXR-bla cells were dispensed at 5000 cells/5uL/well in 1536-well black wall/clear bottom plates using a Multidrop Combi (Thermo Fisher Scientific, Waltham, MA) dispenser. After the assay plates were incubated at 37 C and 5% CO2 for 5 h, 23 nL of compounds dissolved in DMSO, positive controls or DMSO only was transferred to the assay plate by a Pintool station (Kalypsys, San Diego, CA). The assay plates were incubated at 37C for 16 h. After 1 uL of LiveBLAzerTM B/G FRET substrate was added using a Bioraptr Flying Reagent Dispenser (FRD) workstation (Beckman Coulter, Indianapolis, IN), the plates were incubated at room temperature for 2 h, and fluorescence intensity was measured by an Envision plate reader (PerkinElmer, Shelton, CT). For cell viability readout that measures cytotoxicity, 4uL/well of CellTiter-Glo reagent was added into the assay plates using a Bioraptr FRD. After 30 min incubation at room temperature, the luminescence intensity in the plates was measured using a ViewLux plate reader (PerkinElmer).

| SMILES | outcome |
| --- | --- |
| OCCCCCO | inactive |
| CO[Si](C)(OC)c1ccccc1 | inactive |
| O=C(O)CCCC[P+](c1ccccc1)(c1ccccc1)c1ccccc1 | inactive |
| CC(C)NNC(=O)c1ccncc1 | inactive |
| CC(C)(C)C(=O)c1ccccc1 | inactive |
| CC1=NS(=O)(=O)c2cc(Cl)ccc2N1 | inactive |
| CC(C)[C@H]1CC[C@@H](C)CC1=O | inactive |
| O=[N+]([O-])c1ccc(/C=N\O)o1 | inactive |
| CC(=O)NC(=O)c1ccccc1O | inactive |
| O=S(=O)(O)c1cccc(S(=O)(=O)O)c1 | inactive |
| CCN1CCOCC1 | inactive |
| C=COCC1CCC(COC=C)CC1 (stereo not given) | inactive |
| C[N+]1(C)CCCC(OC(=O)C(O)(c2ccccc2)c2ccccc2)C1 (stereo not given) | inactive |
| CC1=CC(=O)[C@H]2C[C@@H]1C2(C)C | inactive |
| CCN(CC#N)c1cccc(C)c1 | inactive |
| CO/N=C(\C(=O)N[C@@H]1C(=O)N2C(C(=O)O)=C(CSc3nc(=O)c(O)nn3C)CS[C@H]12)c1csc(N)n1 | inactive |
| O=C(c1ccccc1)C1(O)CCCCC1 | inactive |
| Nc1ccccn1 | inactive |
| c1ccc(Cc2ccccc2)cc1 | inactive |
| CCOc1ccccc1OCC | inactive |

| SMILES | outcome |
| --- | --- |
| O=S(=O)(O)c1cccc2c(S(=O)(=O)O)cccc12 | inactive |
| CCNC(=O)[C@@H]1CCCN1C(=O)[C@H](CCCN=C(N)N)NC(=O)[C@H](CC(C)C)NC(=O)CNC(=O)[C@H](Cc1ccc(O)cc1)NC(=O)[C@H](CO)NC(=O)[C@H](Cc1c[nH]c2ccccc12)NC(=O)[C@H](Cc1cnc[nH]1)NC(=O)[C@@H]1CCC(=O)N1 ([pGlu]HWSYGLRP-NHEt) | inactive |
| CCCn1cc[n+](C)c1C | inactive |
| CCCCOCCOC(=O)COc1cc(Cl)c(Cl)cc1Cl | inactive |
| NS(=O)(=O)Cc1noc2ccccc12 | inactive |
| CCCCCCC#CC(=O)OC | inactive |
| CC1=CCC(O)(C(C)C)CC1 (stereo not given) | inactive |
| CC(=O)c1ccc2ccccc2c1 | inactive |
| CNC(=O)Nc1ccc(Cl)c(Cl)c1 | inactive |
| CCNS(=O)(=O)c1ccc(C)cc1 | inactive |
| CC(C)(C)OC(=O)c1cccc(N)c1 | inactive |
| NO | inactive |
| COc1cc(C(=O)NCc2ccc(OCCN(C)C)cc2)cc(OC)c1OC | inactive |
| C=C(C)C(=O)OCCOCCOCCOCCOC(=O)C(=C)C | inactive |
| CC(C)c1ccc2ncccc2c1 | inactive |
| Nc1ccn([C@@H]2O[C@H](CO)[C@@H](O)C2(F)F)c(=O)n1 | inactive |
| Cc1ncc(COP(=O)(O)O)c(C=O)c1O | inactive |
| O=Cc1cccc(Br)c1 | inactive |
| CC/C=C\CCOC(C)OCC (stereo not given) | inactive |
| O=C(O)c1cn(C2CC2)c2cc(N3CCNCC3)c(F)cc2c1=O | inactive |

Source: PubChem BioAssay (Tox21)
